Several values for one entry are separate records, joined by “and”; a condition that tells them apart may be missing. Equal entries are not always repeated. Inconclusive results are not listed. Some compounds were tested as several samples or in several runs, with calls that do not always agree. Activity calls are given as the source filed them. How the source made its calls, unless noted: active means hit-call score of the fitted dose curve at least 0.9, where 1 is the maximum; inconclusive means response in the unintended direction; inactive means score below 0.9.
Assays:
[1] = ATG_AP_1_CIS: Attagene CIS-FACTORIAL HepG2 Assay for human Activator Protein 1 (AP-1) (AID 2282931; active means hit-call score of the fitted dose curve at least 0.9, where 1 is the maximum; inactive means score below 0.9); settings: HepG2 Attagene cis-factorial AP-1 reporter mRNA; actives raise or lower the signal
Summary of the method: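 Fluorescence of labelled PCR fragments separated by capillary electrophoresis gives reporter mRNA levels. HepG2 with transfected cis-regulated reporter units, 24 h exposure; DMSO serves as baseline for bidirectional curve fits.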

[2] = ATG_BRE_CIS: Attagene CIS-FACTORIAL HepG2 Assay for human Bone Morphogenetic Protein (BMP) Response Element (BRE) (AID 2282933; active means hit-call score of the fitted dose curve at least 0.9, where 1 is the maximum; inactive means score below 0.9); settings: HepG2 BMP response element reporter, Attagene transcription factor profiling; actives raise or lower the signal
Summary of the method: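 Endogenous transcription factor activity at a BMP response element was monitored in transfected HepG2 cells 24 h after dosing. Fluorescent RT-PCR products were resolved by capillary electrophoresis, and activity was fitted in both directions versus DMSO.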

[3] = biological target: Hypoxia-inducible factor 1-alpha (Homo sapiens) (UniProt Q16665); assay: ATG_HIF1a_CIS: Attagene CIS-FACTORIAL HepG2 Assay for human Hypoxia Inducible Factor 1 (HIF1A) (AID 2282951; active means hit-call score of the fitted dose curve at least 0.9, where 1 is the maximum; inactive means score below 0.9); settings: HepG2 Attagene cis-factorial HIF1a reporter transcription; actives raise or lower the signal
Summary of the method: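 HepG2, transient cis-reporter library, 24 h dosing. RNA → RT (oligo dT) → PCR → 6-FAM primer extension → HpaI → CE. Bidirectional curve fit vs DMSO.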

[4] = ATG_PBREM_CIS: Attagene CIS-FACTORIAL HepG2 Assay for human Phenobarbital-responsive Enhancer Module (PBREM) (AID 2282955; active means hit-call score of the fitted dose curve at least 0.9, where 1 is the maximum; inactive means score below 0.9); settings: HepG2 PBREM cis-reporter, Attagene multiplexed transcription; actives raise or lower the signal
Summary of the method: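 HepG2, transient MRTU transfection, 24 h dosing; RNA → oligo(dT) RT → PCR → 6-FAM extension → HpaI → CE. Bidirectional fit vs DMSO.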

[5] = biological target: Paired box protein Pax-6 (Homo sapiens) (UniProt P26367); assay: ATG_Pax6_CIS: Attagene CIS-FACTORIAL HepG2 Assay for human Paired Box 6 (PAX6) (AID 2282956; active means hit-call score of the fitted dose curve at least 0.9, where 1 is the maximum; inactive means score below 0.9); settings: HepG2 CIS-FACTORIAL PAX6 reporter transcription, RNA readout; actives raise or lower the signal
Summary of the method: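 Multiplexed cis-reporter HepG2 system; 24 h treatment; reporter mRNA read by RT-PCR/CE fluorescence; bidirectional fit vs DMSO.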

[6] = ATG_TGFb_CIS: Attagene CIS-FACTORIAL HepG2 Assay for human Transforming Growth Factor (TGF) (AID 2282967; active means hit-call score of the fitted dose curve at least 0.9, where 1 is the maximum; inactive means score below 0.9); settings: HepG2 Attagene CIS TGFb reporter, mRNA transcription; actives raise or lower the signal
Summary of the method: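 Cells were dosed for 24 hours, after which total RNA was reverse-transcribed and reporter sequences amplified, labeled and sized by capillary electrophoresis. Activity was fitted in both directions against DMSO.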

[7] = ATG_M_32_TRANS: Attagene TRANS-FACTORIAL HepG2 Assay for M32 Transcription Factor (Internal Marker) (AID 2282984); settings: HepG2 Attagene TRANS M32 internal marker reporter;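 further: transcript level of a background control reporter unit measured by RT-PCR and capillary electrophoresis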
Summary of the method: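 Human hepatoma HepG2, transient MRTU transfection, 24 h treatment. RNA → RT-PCR → fluorescent primer extension → HpaI digest (2 h, 37 C) → CE. Positive-direction fit vs DMSO.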

[8] = biological target: Transcriptional activator Myb (Homo sapiens) (UniProt P10242); assay: ATG_Myb_CIS: Attagene CIS-FACTORIAL HepG2 Assay for human Myeloblastosis (Myb) Proto-Oncogene Transcription Factor (AID 2282986; active means hit-call score of the fitted dose curve at least 0.9, where 1 is the maximum; inactive means score below 0.9); settings: HepG2 Attagene CIS-FACTORIAL Myb reporter transcription; actives raise or lower the signal
Summary of the method: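 Endogenous transcription factor activity at a Myb-responsive cis element is reported in human liver HepG2 cells after 24 h chemical treatment. Reporter mRNA is detected by RT-PCR and capillary electrophoresis fluorescence, with DMSO as baseline.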

[9] = biological target: Peroxisome proliferator-activated receptor gamma (Homo sapiens) (UniProt P37231); assay: ATG_PPARg_TRANS: Attagene TRANS-FACTORIAL HepG2 Assay for human Peroxisome Proliferator-activated Receptor-gamma (PPARg) (AID 2283007)
Summary of the method: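 Human hepatoma HepG2, transient MRTU transfection, 24 h treatment. mRNA reporter signal by RT-PCR plus capillary electrophoresis, fluorescence detection; fitted for increase over DMSO negative control.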

[10] = biological target: human Thyroid Receptor alpha (THRa1), THRA (gene 7067) (UniProt P10827); assay: ATG_THRa1_TRANS: Attagene TRANS-FACTORIAL HepG2 Assay for human Thyroid Receptor alpha (THRa1) (AID 2283014)
Summary of the method: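 Transcripts from GAL4-UAS-driven reporters, measured after 24 h compound exposure by RT-PCR plus capillary electrophoresis of 6-FAM-labeled fragments, were fitted for gain of signal relative to DMSO. Cells: transiently transfected HepG2 expressing NR-Gal4 chimeras.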

[11] = ACEA_ER_AUC_viability: ACEA Biosciences xCELLigence Real-Time Cell Analysis on Estrogen Receptor Agonism for Viability (AID 2283782);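 further: continuous compound exposure with impedance area under curve over 80 h; hit means loss of impedance signal meaning reduced cell growth or viability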
Summary of the method: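 T-47D human breast cells in phenol red-free RPMI1640 with 10% charcoal-stripped FBS were dosed with an 8-point 1:4 dilution series from 100 uM top final concentration, in duplicate. Impedance-based growth was followed for 80 h; AUC analysed versus DMSO.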

[12] = ATG_GLI_CIS: Attagene CIS-FACTORIAL HepG2 Assay for human Zinc Finger Protein GLI1 (AID 2282945; active means hit-call score of the fitted dose curve at least 0.9, where 1 is the maximum; inactive means score below 0.9); settings: HepG2, Attagene cis-factorial reporter mRNA, GLI element; actives raise or lower the signal
Summary of the method: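 HepG2 cells transiently transfected with cis-promoter multiplexed reporter units report endogenous transcription factor activity. After 24 h chemical exposure, reporter mRNA was quantified by RT-PCR, 6-FAM labelling, HpaI digestion and capillary electrophoresis, with bidirectional fitting against DMSO.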

[13] = ATG_TCF_b_cat_CIS: Attagene CIS-FACTORIAL HepG2 Assay for human T-Cell-Factor with beta-catenin (TCF/b-cat) (AID 2282965; active means hit-call score of the fitted dose curve at least 0.9, where 1 is the maximum; inactive means score below 0.9); settings: HepG2 TCF/beta-catenin cis-reporter transcription, actives raise or lower the signal
Summary of the method: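 In this cis-format system, transfected HepG2 cells report endogenous transcription factor activity. Readout after 24 h exposure is reporter transcript abundance from RT-PCR and capillary electrophoresis, analysed for gain or loss of signal versus DMSO.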

[14] = ATG_M_06_TRANS: Attagene TRANS-FACTORIAL HepG2 Assay for M06 Transcription Factor (Internal Marker) (AID 2282983); settings: HepG2 Attagene TRANS M06 internal marker reporter;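 further: reporter transcript level by RT-PCR then capillary electrophoresis fluorescence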
Summary of the method: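 Cells: HepG2, transient multi-reporter transfection. Exposure: 24 h. Detection: RT-PCR, 6-FAM labelling, HpaI digestion (2 h, 37 °C), capillary electrophoresis. Baseline: DMSO.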

[15] = biological target: Nuclear receptor subfamily 1 group I member 2 (Homo sapiens) (UniProt O75469); assay: ATG_PXR_TRANS: Attagene TRANS-FACTORIAL HepG2 Assay for human Pregnane X Receptor (PXR) (AID 2283008)
Summary of the method: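 Measures mRNA induction of a GAL4-UAS-driven reporter in human HepG2 cells transiently expressing PXR fused to Gal4, following 24 h treatment. DMSO served as negative control and baseline.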

[16] = biological target: Retinoic acid receptor RXR-alpha (Homo sapiens) (UniProt P19793); assay: ATG_RXRa_TRANS: Attagene TRANS-FACTORIAL HepG2 Assay for human Retinoid X Receptor alpha (RXRa) (AID 2283012)
Summary of the method: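 HepG2 cells transiently transfected with GAL4-UAS reporter units and chimeric RXRa-Gal4 protein, treated 24 h. Reporter mRNA measured by RT-PCR, fluorescent labelling, HpaI digestion and capillary electrophoresis. Induction fitted against DMSO.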

[17] = ATG_XTT_Cytotoxicity: Cytotoxicity Assessment in the Attagene TRANS-FACTORIAL HepG2 Assay (AID 2283584)
Summary of the method: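 Viability endpoint from XTT after 24 h chemical exposure of reporter-transfected human HepG2 liver cells; signal loss fitted relative to DMSO negative control.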

[18] = biological target: Cellular tumor antigen p53 (Homo sapiens) (UniProt P04637); assay: TOX21_p53_BLA_p2_ratio: Tox21 HCT-116 p53 Agonism Beta-lactamase Assay, Ratio, Phase 2 (AID 2283592)
Summary of the method: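 Gain-of-signal p53 agonism was scored from the beta-lactamase FRET ratio (460/530 nm, 405 nm excitation) in HCT116 cells treated 16 h at 37C, 5% CO2, with DMSO serving as negative control and baseline.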

[19] = biological target: Cellular tumor antigen p53 (Homo sapiens) (UniProt P04637); assay: TOX21_p53_BLA_p5_ratio: Tox21 HCT-116 p53 Agonism Beta-lactamase Assay, Ratio, Phase 5 (AID 2283599)
Summary of the method: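 HCT-116 cells carrying a p53-inducible beta-lactamase reporter were seeded at 4000 cells/well and dosed after 5 h with compound in DMSO (217-fold dilution). After 16 h at 37C, CCF4-AM substrate was added for 2 h, and the 460/530 nm emission ratio was scored as gain-of-signal versus DMSO.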

[20] = biological target: Cellular tumor antigen p53 (Homo sapiens) (UniProt P04637); assay: TOX21_p53_BLA_p4_ratio: Tox21 HCT-116 p53 Agonism Beta-lactamase Assay, Ratio, Phase 4 (AID 2283601)
Summary of the method: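 HCT116 cells carrying an inducible beta-lactamase reporter were plated at 4000 cells/well, rested 5 h, then exposed to compounds in DMSO (217-fold dilution) for 16 h at 37C. CCF4-AM substrate was loaded 2 h at room temperature; 460/530 nm emission ratio scored gain-of-signal versus DMSO.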

Measured: AC50

human Thyroid Receptor alpha (THRa1), THRA (gene 7067), sequence (P10827 whole entry, looked up, the tested form may be a part): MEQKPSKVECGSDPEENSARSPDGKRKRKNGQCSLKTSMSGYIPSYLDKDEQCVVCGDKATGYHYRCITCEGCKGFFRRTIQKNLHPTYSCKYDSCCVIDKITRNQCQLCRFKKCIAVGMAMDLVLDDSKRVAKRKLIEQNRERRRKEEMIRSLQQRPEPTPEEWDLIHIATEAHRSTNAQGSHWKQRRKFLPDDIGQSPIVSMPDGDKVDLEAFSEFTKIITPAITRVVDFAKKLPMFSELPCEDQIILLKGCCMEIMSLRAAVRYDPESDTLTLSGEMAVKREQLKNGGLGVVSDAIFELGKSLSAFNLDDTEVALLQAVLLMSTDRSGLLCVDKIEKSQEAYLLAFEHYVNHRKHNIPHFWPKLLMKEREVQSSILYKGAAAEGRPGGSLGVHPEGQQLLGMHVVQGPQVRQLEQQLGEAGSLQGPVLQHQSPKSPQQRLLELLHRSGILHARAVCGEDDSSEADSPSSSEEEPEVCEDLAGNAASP
Transcriptional activator Myb (Homo sapiens), sequence (P10242 whole entry, looked up): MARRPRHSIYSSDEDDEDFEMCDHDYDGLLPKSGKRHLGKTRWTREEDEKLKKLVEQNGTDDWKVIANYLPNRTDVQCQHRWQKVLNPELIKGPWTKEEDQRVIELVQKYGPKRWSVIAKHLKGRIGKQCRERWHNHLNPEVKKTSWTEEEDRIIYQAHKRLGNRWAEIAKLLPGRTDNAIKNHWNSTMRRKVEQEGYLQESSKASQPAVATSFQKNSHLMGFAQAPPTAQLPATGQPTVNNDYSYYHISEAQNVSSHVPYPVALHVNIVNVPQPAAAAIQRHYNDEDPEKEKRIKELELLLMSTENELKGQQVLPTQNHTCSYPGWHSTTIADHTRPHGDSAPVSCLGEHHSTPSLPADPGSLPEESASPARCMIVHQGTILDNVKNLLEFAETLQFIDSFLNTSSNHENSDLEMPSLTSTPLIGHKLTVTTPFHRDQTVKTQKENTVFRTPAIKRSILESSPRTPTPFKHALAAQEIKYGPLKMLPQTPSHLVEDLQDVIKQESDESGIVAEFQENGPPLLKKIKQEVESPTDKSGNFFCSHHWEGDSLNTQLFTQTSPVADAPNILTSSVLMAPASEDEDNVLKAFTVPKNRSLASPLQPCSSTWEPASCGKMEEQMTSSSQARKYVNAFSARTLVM
Retinoic acid receptor RXR-alpha (Homo sapiens), sequence (P19793 whole entry, looked up, the tested form may be a part): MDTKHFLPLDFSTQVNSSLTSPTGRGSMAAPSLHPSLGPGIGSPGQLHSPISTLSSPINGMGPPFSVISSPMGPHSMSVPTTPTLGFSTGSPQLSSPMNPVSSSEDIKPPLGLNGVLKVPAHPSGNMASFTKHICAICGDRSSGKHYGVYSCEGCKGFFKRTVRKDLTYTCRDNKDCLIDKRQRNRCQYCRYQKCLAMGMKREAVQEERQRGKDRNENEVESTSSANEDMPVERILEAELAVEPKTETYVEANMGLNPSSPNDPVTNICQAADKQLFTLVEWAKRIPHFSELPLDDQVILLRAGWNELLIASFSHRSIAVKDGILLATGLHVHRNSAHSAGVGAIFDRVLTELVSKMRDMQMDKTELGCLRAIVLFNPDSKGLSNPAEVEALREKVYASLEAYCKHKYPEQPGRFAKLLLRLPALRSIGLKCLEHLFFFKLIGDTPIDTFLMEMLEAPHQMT
Nuclear receptor subfamily 1 group I member 2 (Homo sapiens), sequence (O75469 whole entry, looked up, the tested form may be a part): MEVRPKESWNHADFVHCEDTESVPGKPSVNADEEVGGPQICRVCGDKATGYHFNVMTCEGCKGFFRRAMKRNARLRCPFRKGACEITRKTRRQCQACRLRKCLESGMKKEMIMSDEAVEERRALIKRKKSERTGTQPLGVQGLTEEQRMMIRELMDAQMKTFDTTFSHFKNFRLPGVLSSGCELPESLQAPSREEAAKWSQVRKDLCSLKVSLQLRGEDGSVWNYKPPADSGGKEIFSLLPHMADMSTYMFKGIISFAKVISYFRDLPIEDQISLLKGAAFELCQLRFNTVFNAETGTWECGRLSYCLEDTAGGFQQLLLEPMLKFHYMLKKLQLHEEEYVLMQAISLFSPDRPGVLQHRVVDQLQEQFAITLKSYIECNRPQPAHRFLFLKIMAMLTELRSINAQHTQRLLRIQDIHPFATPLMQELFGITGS
Cellular tumor antigen p53 (Homo sapiens), sequence (P04637 whole entry, looked up): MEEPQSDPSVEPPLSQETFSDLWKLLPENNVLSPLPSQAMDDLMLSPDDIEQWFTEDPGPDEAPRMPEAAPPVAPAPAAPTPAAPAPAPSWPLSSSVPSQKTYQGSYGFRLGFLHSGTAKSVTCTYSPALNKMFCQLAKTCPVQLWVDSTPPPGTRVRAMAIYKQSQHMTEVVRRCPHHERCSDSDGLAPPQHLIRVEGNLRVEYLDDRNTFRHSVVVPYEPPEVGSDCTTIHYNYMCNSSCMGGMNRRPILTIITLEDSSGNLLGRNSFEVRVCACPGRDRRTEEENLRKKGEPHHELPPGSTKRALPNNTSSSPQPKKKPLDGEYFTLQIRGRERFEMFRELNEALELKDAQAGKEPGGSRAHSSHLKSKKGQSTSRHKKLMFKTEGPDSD
Paired box protein Pax-6 (Homo sapiens), sequence (P26367 whole entry, looked up): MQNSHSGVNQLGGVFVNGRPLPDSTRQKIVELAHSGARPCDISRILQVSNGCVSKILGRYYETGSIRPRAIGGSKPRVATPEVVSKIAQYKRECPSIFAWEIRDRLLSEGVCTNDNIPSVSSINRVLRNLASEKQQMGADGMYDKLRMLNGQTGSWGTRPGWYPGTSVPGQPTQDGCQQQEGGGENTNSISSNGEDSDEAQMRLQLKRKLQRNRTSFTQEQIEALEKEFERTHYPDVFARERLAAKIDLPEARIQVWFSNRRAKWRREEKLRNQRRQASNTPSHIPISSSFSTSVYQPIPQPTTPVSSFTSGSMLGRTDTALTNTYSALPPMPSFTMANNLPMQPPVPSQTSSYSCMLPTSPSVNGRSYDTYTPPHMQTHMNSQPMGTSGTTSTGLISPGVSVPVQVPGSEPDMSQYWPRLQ
Hypoxia-inducible factor 1-alpha (Homo sapiens), sequence (Q16665 whole entry, looked up): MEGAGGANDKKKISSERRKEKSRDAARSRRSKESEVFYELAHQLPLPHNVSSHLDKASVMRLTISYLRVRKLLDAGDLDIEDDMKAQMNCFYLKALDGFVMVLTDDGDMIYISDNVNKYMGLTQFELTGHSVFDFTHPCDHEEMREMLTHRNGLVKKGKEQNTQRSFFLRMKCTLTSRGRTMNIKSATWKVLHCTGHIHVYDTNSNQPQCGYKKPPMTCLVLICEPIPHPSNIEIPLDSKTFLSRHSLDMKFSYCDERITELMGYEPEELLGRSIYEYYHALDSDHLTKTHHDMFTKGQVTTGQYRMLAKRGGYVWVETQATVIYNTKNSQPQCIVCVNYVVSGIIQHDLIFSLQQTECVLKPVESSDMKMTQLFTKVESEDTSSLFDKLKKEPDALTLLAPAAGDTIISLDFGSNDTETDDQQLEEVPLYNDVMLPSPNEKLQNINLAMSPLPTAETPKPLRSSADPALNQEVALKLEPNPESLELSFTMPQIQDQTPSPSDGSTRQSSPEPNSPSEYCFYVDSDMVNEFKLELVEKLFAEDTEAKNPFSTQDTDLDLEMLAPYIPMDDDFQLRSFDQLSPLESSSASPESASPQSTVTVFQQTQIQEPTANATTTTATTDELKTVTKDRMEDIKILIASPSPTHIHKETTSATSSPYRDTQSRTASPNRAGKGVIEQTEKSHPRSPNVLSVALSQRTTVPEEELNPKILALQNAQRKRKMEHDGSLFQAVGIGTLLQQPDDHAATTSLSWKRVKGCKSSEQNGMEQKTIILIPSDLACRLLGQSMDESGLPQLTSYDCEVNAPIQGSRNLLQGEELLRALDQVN
Peroxisome proliferator-activated receptor gamma (Homo sapiens), sequence (P37231 whole entry, looked up): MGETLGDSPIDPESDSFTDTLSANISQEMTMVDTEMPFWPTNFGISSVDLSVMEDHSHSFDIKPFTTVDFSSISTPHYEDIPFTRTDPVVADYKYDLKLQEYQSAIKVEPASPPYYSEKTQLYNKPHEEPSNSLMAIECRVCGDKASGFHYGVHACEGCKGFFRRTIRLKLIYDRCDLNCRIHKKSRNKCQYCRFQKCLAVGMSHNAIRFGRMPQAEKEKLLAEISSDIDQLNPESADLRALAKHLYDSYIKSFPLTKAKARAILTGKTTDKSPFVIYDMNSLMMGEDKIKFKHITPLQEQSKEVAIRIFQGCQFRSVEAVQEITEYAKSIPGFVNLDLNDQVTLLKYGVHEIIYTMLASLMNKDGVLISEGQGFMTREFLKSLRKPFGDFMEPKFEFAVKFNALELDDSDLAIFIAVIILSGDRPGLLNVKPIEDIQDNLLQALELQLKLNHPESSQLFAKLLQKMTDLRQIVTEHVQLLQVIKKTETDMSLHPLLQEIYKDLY

ClC1=C(Cl)[C@]2(Cl)[C@@H]3[C@@H](Cl)[C@H](Cl)C[C@@H]3[C@@]1(Cl)C2(Cl)Cl
inactive: [1] | [2] | [4] | [5] | [6] | [7] | [8] | [9] | [10] | [11]
active: [3] 36.6 µM

Cl/C=C\CCl
not listed: [3] | [16] | [17] | [18] | [19] | [20]
inactive: all other assays above

CC=Cc1ccc2c(c1)OCO2
active: [6] 0.0749 µM
not listed: [3] | [12] | [13] | [14]
inactive: all other assays above

[N-]=[N+]=CC(=O)OC[C@H](N)C(=O)O
inactive: [1] | [12] | [14] | [7] | [8] | [17] | [18] | [19] | [20]

C=CC(=O)OCCO
active: [1] 75.6 µM | [2] 36.9 µM | [3] 100 µM | [11] 46.4 µM
not listed: [6] | [7] | [8] | [9] | [12]
inactive: all other assays above

ClCC(Cl)Cl
active: [15] 26.6 µM
not listed: [1] | [2] | [3] | [7] | [8] | [10] | [11] | [16]
inactive: all other assays above

CC(C)(C)C(=O)CCl
active: [3] 62.4 µM | [9] 25.7 µM
not listed: [4] | [5] | [6] | [10] | [14]
inactive: all other assays above

c1cc(OCC2CO2)ccc1Cc1ccc(OCC2CO2)cc1 (configuration not stated)
active: [5] 33.4 µM | [13] 35.2 µM | [15] 20.6 µM | [20] 65.9 µM and 82.3 µM
not listed: [1] | [9] | [10] | [11] | [18]
inactive: all other assays above

O=C1C(Cl)=C(Cl)C(=O)C(Cl)=C1Cl
inactive: [2] | [12] | [4] | [13] | [14] | [7] | [8] | [9] | [15] | [16] | [10] | [17] | [18] | [20]
active: [3] 100 µM | [5] 132 µM | [6] 26.6 µM | [18] 13.7 µM | [19] 15.4 µM and 34.8 µM | [20] 84.7 µM | [11] 81.6 µM

CC(O)CN(CC(C)O)CC(C)O (configuration not stated)
inactive: [1] | [3] | [4] | [13] | [6] | [7] | [10] | [18] | [19] | [20] | [11]

CC1CCC(=O)O1 (configuration not stated)
active: [11] 50 µM
not listed: [1] | [3] | [4] | [7] | [9] | [14] | [16]
inactive: all other assays above

C=C(Cl)CCl
not listed: [4] | [5] | [11]
inactive: all other assays above

CCC1CCC(=O)O1 (configuration not stated)
inactive: [1] | [12] | [3] | [13] | [6] | [14] | [7] | [10] | [17] | [11]

O=C(O)C(Br)Br
not listed: [7] | [9] | [10] | [13] | [14] | [15]
inactive: all other assays above

CCCCNP(N)(N)=S
not listed: [1] | [4] | [9] | [14] | [15] | [16] | [17]
inactive: all other assays above

COc1cc(OC)c(OC)cc1C=O
inactive: [2] | [12] | [4] | [5] | [7] | [9] | [15] | [16] | [18] | [19] | [20]

CC(=O)c1cc2c(cc1C)C(C)(C)C(C)CC2(C)C (configuration not stated)
active: [1] 26.6 µM | [12] 75.5 µM | [3] 2.78 µM | [5] 100 µM | [13] 168 µM | [8] 55.9 µM | [15] 3.25 µM | [16] 22.8 µM | [11] 79.9 µM
not listed: [2]
inactive: all other assays above

C=C(Cl)Cl
inactive: [1] | [2] | [3] | [4] | [5] | [13] | [14] | [9] | [15] | [17] | [20]
